The record followed here is PubChem BioAssay (NCATS).

Results filed as inconclusive are left out. Some compounds were tested as several samples or in several runs, with calls that do not always agree. Calls of active or inactive are those of the source. Calls follow the shape of the full dose curve.
Potency is read from the fitted curve at half-maximal effect.

The nature of this assay: Primary qHTS to identify inhibitors of SARS-CoV-2 cell entry (AID 1645846). Also: nearly all actives have a fitted effect of over 45% in size. Conditions: SARS-CoV-2 pseudovirus cell entry assay, luminescence; activity change, negative = inhibition: at 57.1 µM (top of the series) unless noted. The source says: Assay Provider: Wei Zheng, Ph.D.
National Center for Advancing Translational Sciences, National Institute of Health, Rockville, MD.
SARS-CoV-2 spike protein, within the viral envelope, mediates viral attachment and infection of host cells. The SARS-CoV-2 spike protein specifically binds to the host receptor ACE2 (Angiotensin-converting enzyme 2). This interaction promotes endocytosis of the viral particle, additional events lead to viral-host cell membrane fusion and release of the viral contents, allowing viral replication.
While SARS-CoV-2 requires BSL-3 facilities for live virus work, pseudotyped partices (PP) that incorporate SARS-CoV-2 spike proteins without replication elements could facilitate studies on viral entry mechanisms in a BSL-2 setting. This PP cell entry assay could also enable screening of small molecule compound libraries in BSL-2 setting to identify inhibitors of SARS-CoV-2 cell entry.
PROTOCOL TABLE (format as described by Inglese J, Shamu CE and Guy RK. 2007)
SEQUENCE No. (e.g., 1, 2, 3, etc.); […] (e.g., Cells, Incubation, Reagent, etc.); VALUE and DESCRIPTION.
1. Cells. Seed 1500 HEK293-ACE2 cells (Expi293F with stable expression of human ACE2) in 2 uL/well media (DMEM, 10% FBS, 1x L-glutamine, 1x Pen/Strep, 1 ug/ml puromycin) in white 1536-well assay plates (Greiner #782073).
2. Incubation. Incubate at 37C with 5% CO2 overnight (~16 h).
3. Compounds. Dispense 23 nL/well compounds in DMSO via pin transfer.
4. Incubation. Incubate for 1 hr at 37C 5% CO2.
5. Reagent. Dispense 2 uL/well of SARS-CoV-2-S pseudotyped particles. [a] PPs are produced with murine leukemia virus pseudotyping. [b] SARS-CoV-2-S is Wuhan-Hu-1 sequence (BEI #NR-52420) with C-terminal 19 amino acid truncation.
6. Centrifuge. […]
7. Incubation. Incubate at for 48 hr at 37C 5% CO2
8. Centrifuge. Remove supernatant with gentle centrifugation using a Blue Washer (BlueCat Bio).
9. Reagent. Dispense 4 uL/well of Bright-Glo Luciferase detection reagent (Promega #E2620).
10. Incubation. Incubate for 5 min at room temperature.
11. Detection. Read luminescence signal (Viewlux plate reader, PerkinElmer). Data was normalized with wells containing SARS-CoV-2-S PP as 100%, and wells containing bald PP (no fusion protein) as 0%.
Take `C[C@H]1[C@H](C)CC[C@]2(C(=O)O)CC[C@]3(C)C(=CC[C@@H]4[C@@]5(C)CC[C@H](O)C(C)(C)[C@@H]5CC[C@]43C)[C@H]12`: the activity change, negative = inhibition was 0.662%.

Regarding `Cn1cc(-c2nc(N[C@@H]3CCCC[C@@H]3N)c(F)c3c2C(=O)NC3)cn1`, the activity change, negative = inhibition is 4.2% [at 5.25 µM].

For `C[C@@H]1CC[C@@]2(OC1)O[C@H]1C[C@H]3[C@@H]4CC=C5C[C@@H](O[C@@H]6O[C@H](CO)[C@@H](O[C@@H]7O[C@@H](C)[C@H](O)[C@@H](O)[C@H]7O)[C@H](O)[C@H]6O[C@@H]6O[C@@H](C)[C@H](O)[C@@H](O)[C@H]6O)CC[C@]5(C)[C@H]4CC[C@]3(C)[C@H]1[C@@H]2C`, the Potency was 12.6 µM (active).

`CC1(C(=O)O)CCC2(C)CCC3(C)C(=CC(=O)C4C5(C)CCC(OC6OC(C(=O)O)C(O)C(O)C6OC6OC(C(=O)O)C(O)C(O)C6O)C(C)(C)C5CCC43C)C2C1` (stereo not given): the result was inactive.

Take `CO[C@H](C(=O)[C@@H](O)[C@@H](C)O)C1Cc2cc3cc(O[C@H]4C[C@@H](O[C@H]5C[C@@H](O)[C@H](O)[C@@H](C)O5)[C@@H](O)[C@@H](C)O4)c(C)c(O)c3c(O)c2C(=O)[C@H]1O[C@H]1C[C@@H](O[C@H]2C[C@@H](O[C@H]3C[C@](C)(O)[C@H](O)[C@@H](C)O3)[C@H](O)[C@@H](C)O2)[C@H](O)[C@@H](C)O1` (stereo not given in full): the activity change, negative = inhibition is -92.7%.

`CC[C@@]1(O)C(=O)OCc2c1cc1n(c2=O)Cc2c-1nc1cc(F)c(C)c3c1c2[C@@H](N)CC3`: the activity change, negative = inhibition is -94.1%.

On to `COc1ccc2c(c1)N(C[C@H](C)CN(C)C)c1ccccc1S2`, for which the Potency is 11.2 µM (active).

On to `NC(=O)c1ccc2nc(-c3ccc(C4(N)CCC4)cc3)c(-c3ccccc3)n2n1`, for which the Potency was 25.1 µM (active).

On to `CCOC(=O)c1ccnc(CNCC(=O)N(CC)CCN(C)C)c1`, for which the activity change, negative = inhibition is -19.4%.

Turning to `CCCCc1nc2cc(/C=C/C(=O)NO)ccc2n1CCN(CC)CC`, the compound was classed as inactive.

Regarding `O=c1c(-n2ccnn2)c[nH]n1-c1cc(N2CCOCC2)ncn1`, the Potency is 7.08 µM (active).

Turning to `C=Cc1ccccc1`, the activity change, negative = inhibition is -16.9%.

`C[C@]1(C(=O)N(CCCC(=O)O)Cc2cccc(Cl)c2)CCN1C(=O)c1csc2ccccc12`: the activity change, negative = inhibition was -20.2%.

Regarding `Cc1cc(-c2ccc(N=Nc3c(S(=O)(=O)O)cc4cc(S(=O)(=O)O)cc(N)c4c3O)c(C)c2)ccc1N=Nc1c(S(=O)(=O)O)cc2cc(S(=O)(=O)O)cc(N)c2c1O`, the activity change, negative = inhibition is 2.81%.

For `N#C/C(=C1/Nc2ccccc2S1)c1ccnc(OCc2ccc(CN3CCOCC3)cc2)n1`, the activity change, negative = inhibition was -97.6%.

Turning to `CO[C@@H]1C[C@H](O[C@H]2[C@H](C)[C@H](O[C@@H]3O[C@@H](C)C[C@@H](N(C)C)[C@H]3OC(C)=O)[C@H](C)C[C@]3(CO3)C(=O)[C@H](C)[C@H](OC(C)=O)[C@H](C)[C@H](C)OC(=O)[C@@H]2C)O[C@H](C)[C@H]1OC(C)=O`, the activity change, negative = inhibition is -34.5%.

`CCOC(=O)CCC(=O)O[C@H]1[C@H](O[C@@H]2[C@@H](C)[C@H](O[C@H]3C[C@@](C)(OC)[C@@H](O)[C@H](C)O3)[C@@H](C)C(=O)O[C@H](CC)[C@@](C)(O)[C@H](O)[C@@H](C)C(=O)[C@H](C)CC2(C)O)O[C@H](C)C[C@@H]1N(C)C` (stereo not given in full): the activity change, negative = inhibition was -2.45%.

Regarding `CN1CCCN(C(=O)c2cccc(-c3ccc(/C=C4/C(=O)Nc5ccc(Cl)cc54)o3)c2)CC1`, the Potency is 1 µM (active).

As for `O=C(O)CCCCN(CCc1ccccc1OCc1ccc(CCc2ccccc2)cc1)Cc1ccc(C(=O)O)cc1`, the result was inactive.

Turning to `Cc1onc(-c2c(F)cccc2Cl)c1C(=O)N[C@@H]1C(=O)N2[C@@H]1SC(C)(C)[C@H]2C(=O)O`, the activity change, negative = inhibition was -29.1%.

Regarding `CC(Oc1ccccc1)C(=O)N[C@@H]1C(=O)N2[C@@H]1SC(C)(C)[C@@H]2C(=O)O` (stereo not given in full), the activity change, negative = inhibition is -18.1%.

As to `O=C(O)CNC(=O)C1C(=O)N(C2CCCCC2)C(=O)N(C2CCCCC2)C1=O`, the activity change, negative = inhibition is -12.5%.

With `CCCC(=O)O[C@]1(C(=O)COC(C)=O)CC[C@H]2C3C[C@H](F)C4=CC(=O)C=C[C@]4(C)[C@@]3(F)[C@@H](O)C[C@@]21C` (stereo not given in full), the activity change, negative = inhibition is -5.47%.

Turning to `O=C(Cc1ccccc1)Nc1nnc(CCSCCc2nnc(NC(=O)Cc3ccccc3)s2)s1`, the result was inactive.

Regarding `COc1ccc(CNc2nc(N3CCC[C@H]3CO)ncc2C(=O)NCc2ncccn2)cc1Cl`, the call was inactive.

For the compound `CN(C(=O)CNC(=O)/C=C/c1cccc(Cl)c1)C1CCS(=O)(=O)CC1`, the activity change, negative = inhibition is -2.44%.

Turning to `CCCC[C@H](C)C[C@H](O)/C=C/[C@H]1[C@H](O)CC(=O)[C@@H]1CCCC/C=C/C(=O)O`, the activity change, negative = inhibition was -18.9%.

Take `CNC[C@@H]1CC[C@@H](N)[C@@H](O[C@H]2[C@H](O)[C@@H](O[C@H]3OC[C@](C)(O)[C@H](NC)[C@H]3O)[C@H](N)C[C@@H]2N)O1`: the activity change, negative = inhibition was -15.6%.

`C=CCNc1c(O)cc2c(O)c1C[C@@H](C)C[C@H](OC)[C@H](O)[C@@H](C)/C=C(/C)[C@H](OC(N)=O)[C@@H](OC)/C=C\C=C(\C)C(=O)N2`: the activity change, negative = inhibition is -94% and the Potency was 3.16 µM (active).

For the compound `COc1ccccc1C(=O)Nc1cc2c(cc1N1CCNC[C@H]1C)n(C)c(=O)n2C`, the activity change, negative = inhibition is -55.2%.

Take `C=CC(=O)N1CC/C(=C\c2ccc(F)c([N+](=O)[O-])c2)C(=O)/C(=C/c2ccc(F)c([N+](=O)[O-])c2)C1`: the Potency was 0.891 µM (active).

For `CO[C@@H]1[C@@H](O[C@@H]2O[C@H](C)[C@@H](O[C@H]3C[C@@](C)(O)[C@H](O)[C@H](C)O3)[C@H](N(C)C)[C@H]2O)[C@@H](CC=O)C[C@@H](C)[C@@H](O[C@H]2CC[C@H](N(C)C)[C@@H](C)O2)/C=C/C=C/C[C@H](C)OC(=O)C[C@H]1O`, the activity change, negative = inhibition was -34.9%.

Consider `COc1ccc(C(=O)N2CCN(C(=O)/C=C/c3ccc(Br)cc3)CC2)cc1`, for which the activity change, negative = inhibition is -2.12%.

With `N[C@@H]1CCCCN(c2c(F)cc3c(=O)c(C(=O)O)cn(C4CC4)c3c2Cl)C1`, the activity change, negative = inhibition was -8.2%.

Turning to `CC(C)(O)CC[C@@H](O)[C@](C)(O)[C@H]1CC[C@@]2(O)C3=CC(=O)[C@@H]4C[C@@H](O)[C@@H](O)C[C@]4(C)[C@H]3CC[C@]12C`, the activity change, negative = inhibition is -22.8%.

For `COc1cc([C@@H]2c3cc4c(cc3[C@@H](O[C@@H]3O[C@@H]5CO[C@@H](C)O[C@H]5[C@H](O)[C@H]3O)[C@H]3COC(=O)[C@H]23)OCO4)cc(OC)c1OP(=O)(O)O`, the Potency is 3.55 µM (active).

Consider `CC(=O)Nc1ccc(C(=O)Nc2ccccc2N)cc1`, for which the outcome was inactive.

With `FC(F)(F)c1ccc(CNc2ccc(Cc3c[nH]c4ncc(Cl)cc34)cn2)cn1`, the activity change, negative = inhibition was -1.72%.

As for `NCCCC[C@H](NC(=O)[C@@H]1CCCN1C(=O)[C@@H]1CSSC[C@H](N)C(=O)N[C@@H](Cc2ccccc2)C(=O)N[C@@H](Cc2ccccc2)C(=O)N[C@@H](CCC(N)=O)C(=O)N[C@@H](CC(N)=O)C(=O)N1)C(=O)NCC(N)=O`, the activity change, negative = inhibition is -27.3%.
